# Test results from the supplement of paper PMC9844399.
# Where a name gives a salt, the structure may show the parent alone.
# System: HeLa
# Assay: nuclear count per well, robust Z-score vs DMSO; higher = more cells (less toxicity)
# Settings: 10 µM; 6 h
# 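Note: Hoechst-stained nuclei counted by automated confocal imaging of four fields per well in 384-well plates, with the robust Z-score based on the per-plate DMSO median and robust SD.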
row,Structure (SMILES),nuclear count per well
1,COc1nc(N)nc2c1ncn2[C@@H]1O[C@H](CO)[C@@H](O)[C@@H]1O [Nelarabine],-0.434
2,CC(C)[C@H](N)C(=O)OCC(CO)OCn1cnc2c(=O)nc(N)[nH]c21 (stereo not given in full),-0.387
3,CC(C)C[C@H](NC(=O)[C@@H](Cc1c[nH]c2ccccc12)NC(=O)[C@H](Cc1ccc(O)cc1)NC(=O)[C@H](CO)NC(=O)[C@H](Cc1c[nH]c2ccccc12)NC(=O)[C@H](Cc1cnc[nH]1)NC(=O)[C@@H]1CCC(=O)N1)C(=O)N[C@@H](CCCN=C(N)N)C(=O)N1CCC[C@H]1C(=O)NCC(N)=O [Triptorelin Acetate],0.525
4,CCC[C@H](N[C@H]1CCc2cc(F)cc(F)c2C1)C(=O)Nc1cn(C(C)(C)CNCC(C)(C)C)cn1,2.56
5,Cc1cccn2c(=O)c(-c3nnn[nH]3)cnc12 [Pemirolast Potassium],-0.761
6,OC(Cn1cncn1)(Cn1cncn1)c1ccc(F)cc1F [Fluconazole],-0.299
7,C[C@]12C=CC(=O)N[C@@H]1CC[C@@H]1[C@@H]2CC[C@]2(C)[C@@H](C(=O)Nc3cc(C(F)(F)F)ccc3C(F)(F)F)CC[C@@H]12 [Dutasteride],0.968
8,CCOC(=O)C1=C(COCCN)NC(C)=C(C(=O)OC)C1c1ccccc1Cl (stereo not given) [Amlodipine],-0.153
9,C[C@@H]1C[C@H]2[C@@H]3CCC4=CC(=O)C=C[C@]4(C)[C@@]3(Cl)[C@@H](O)C[C@]2(C)[C@@]1(OC(=O)c1ccco1)C(=O)CCl [Mometasone Furoate],0.429
10,CCC[C@H](N[C@@H](C)C(=O)N1[C@H](C(=O)O)C[C@@H]2CCCC[C@@H]21)C(=O)OCC [Perindopril Erbumine],-1.42
11,Cc1ccc(N(CC2=NCCN2)c2cccc(O)c2)cc1 [Phentolamine hydrochloride],0.226
12,NCC(=O)CCC(=O)O,-1.01
13,O=C(O)CN1C(=O)c2cccc3cccc(c23)C1=O [Alrestatin],0.265
14,NS(=O)(=O)c1cc2c(cc1Cl)NCNS2(=O)=O [Hydrochlorothiazide],-0.11
15,CCCCCCOC(=O)[C@]1(O)C[C@@H]2O[C@@]1(C)n1c3ccccc3c3c4c(c5c6ccccc6n2c5c31)C(=O)NC4,0.303
16,NC(=S)c1ccccc1 [Thiobenzamide],-0.0414
17,OC[C@H]1O[C@@H](O[C@@H]2[C@@H](CO)OC(O)(CO)[C@H]2O)[C@H](O)[C@@H](O)[C@H]1O (mixture of isomers) [Lactulose],0.314
18,Clc1ccc(C(c2ccc(Cl)cc2)[n+]2ccn(CC(OCc3ccc(Cl)cc3Cl)c3ccc(Cl)cc3Cl)c2)cc1 (stereo not given) [Calmidazolium chloride],0.978

row,Structure (SMILES),nuclear count per well
1,"CCCCCCCCC#CCC#CCC#CCCCC(=O)O [5,8,11-Eicosatriynoic acid]",0.469
2,CCCCC[C@H](O)/C=C/[C@H]1C(=O)C=C[C@@H]1C/C=C\CCCC(=O)O [Prostaglandin J2],0.0931
3,Nc1cc(-c2ccncc2)c[nH]c1=O [Amrinone],0.16
4,N[C@@H](C(=O)N[C@@H]1C(=O)N2C(C(=O)O)=C(Cl)CS[C@H]12)c1ccccc1 [Cefaclor],-0.195
5,CN1CCC(=C2c3ccccc3CC(=O)c3sccc32)CC1,-0.95
6,CC/C=C\C/C=C\C/C=C\C/C=C\C/C=C\CCCC(=O)O [Eicosapentaenoic acid (20:5 n-3)],0.276
7,COc1cc(-c2ccc(=O)[nH]n2)ccc1OC(F)F [Zardaverine],0.171
8,Oc1ncnc2[nH]ncc12 [Allopurinol],0.829
9,O=c1c(-c2ccc(O)cc2)coc2cc(O)cc(O)c12 [Genistein],0.154
10,OC(CNCC(O)C1CCc2cc(F)ccc2O1)C1CCc2cc(F)ccc2O1 (stereo not given),-0.325
11,CC[C@@H](CO)NCCN[C@@H](CC)CO [Ethambutol Dihydrochloride],0.65
12,O=C(O)CCCC=CCC1C2CCC(O2)C1CNNC(=O)Nc1ccccc1 (stereo not given),0.408
13,CC1=NN(c2ccccc2)C(=O)C1,0.294
14,C#C[C@]1(O)CC[C@H]2[C@@H]3CCC4=CC(=O)CC[C@@H]4[C@H]3C(=C)C[C@@]21CC [Etonogestrel],-1.34
15,CC12CC3CC(C)(C1)CC(N)(C3)C2,-0.93
16,CCCCC/C=C\CC1OC1C/C=C\C/C=C\CCCC(=O)O (stereo not given),-0.0982
17,CN1CCN2c3ncccc3Cc3ccccc3C2C1 (stereo not given) [Mirtazapine],0.384
